Assay results reported in the supplement of paper PMC6555819.

System: LXRa homodimer (NR concentration 270 nM)
Test: PBM binding z-score (relative to random genomic background probes); higher = stronger binding; sequences stand for … in GC…GCGATTGACAGCGTAGAATGAAGG
How it was run: (§1)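 Custom Agilent 4×180K protein-binding microarrays carried double-stranded probes. Their 34-nt variable regions held direct-repeat seeds, single-nucleotide variants, half-site ablations and random human genomic background sequences. Arrays were incubated 1 h with ligand-free nuclear receptor dimers in PBS pH 7.4, 2% milk, 0.02% Triton X-100, 1 mM DTT, 0.2 mg/mL BSA and 0.4 mg/ml salmon testes DNA. Antibodies against each partner (one per run) detected binding, and scanned fluorescence was regression-normalized. Binding z-scores use random background probes as reference.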

| Sequence | PBM binding z-score |
| --- | --- |
| TCTTGTAGGTCAGCAGGTTAAGAAAGCTGGCCAA | 0.186 |
| TAGCCTAGGTCATTCAGGGCCCAGTATAGAAAGC | 0.608 |
| AATATAGGGTCACTAGGCCAGAGTAGGTACGAAT | 0.894 |
| CCTCCGAGGACAACAGGAGGTCAGAGCTGCCAGA | 2.21 |
| CCTAGCTGGTCAAGGTCACACACGCTATAGGTAC | 1.74 |
| ATCGAAAGGTCGTCAGGTGAGTATACAGAAAGGC | 0.518 |
| ATCGAAAGGTCGTGAGGTGAATATACAGAAAGGC | 0.33 |
| TGAATGAGGTTATAAGAGCAGGGAACGTTGCAAA | -0.152 |
| CCTAGTTGGCCAGGAGGTCACACACCGGATATGA | 1.73 |
| AGTCAAAGTTCACTAGGTAACGTCAGATTCAGCT | 2.92 |
| AGAACGAGGGCACGCTGAGTAGATAGCAGAGTAG | -0.626 |
| TCAGACAGGTGATGGTAACTCAGGTACGCAGTCG | 0.0587 |
| CCTCGGAGGACAAGAGGAGGTCAGAGCTGCCAGA | 0.18 |
| ATATGTAGGTTATCGGGTAATTCAGTTTGCGCAT | 1.01 |
| GCTATTAGTTGAAAGCGCAACCGAATGATTCTCG | 0.0981 |
| CGGCAAAGTTCAAGGTAACGTAACAGAAAGCAGC | 1.74 |
| ATACCAAGGTGATCGTGAGGTTGTTGATACTAAC | 0.106 |
| ACAGACAGGTGAGTGAAGGTACCTCAGCTGGACG | -0.687 |
| GGAACGACGGCATTCGAGTTGATAGCATGGCGAT | -0.583 |
| TCGCGTAGGTTACCAATGGGGCATTCAGCTTTCT | -0.559 |

| Sequence | PBM binding z-score |
| --- | --- |
| TTACCAAGGTAAGCTGAGGTCGTTGATCCAACTC | -0.287 |
| CCTACTGGGCCACGAAAGGTCAGTGATTCAGTGA | 1.41 |
| GCTTCTAGATCAAGGTTAAGAAAGACTAAGCTAA | -0.313 |
| ACGATTAGTTGAGACGAGGGCAACCGATAGGTTG | -0.3 |
| ATATGTAGGTGAGCTGGGGTCATTCAGACTAGGC | 0.762 |
| CCTAGTTGGTCAGGAGGTCTCACACCGGATATGA | 0.125 |
| CTCGAAAGGTCGTGCTCAGGTGAGGATACCAAAC | 0.268 |
| CCGGCTGGGGCAAGGTTACCATAACGCACAGCCA | -0.338 |
| CCGACTGGGGCATAAGGTTACCATAAGCCAGCCC | -0.354 |
| GCGACTGGGGCACAGCAGGTTACCATAAGGTTGG | -0.715 |
| AGTCAAAGTTAAGGACGAGGTAACGTAAAGCACG | -0.464 |
| CGTCCAAGGTCAACGTCAGTGAAAGAGACTCGAA | 0.128 |
| ACAGACAGGTGAGTGAATGTAACTCAGCTGGACG | -0.418 |
| GCTGCTAGGTCAACTGATGGTCAGATAAAGCTCG | 0.48 |
| TGAATGAGGTTATAGGATCAGGGAACGTTGCAAA | -0.459 |
| TAGTCTAGGTCATTGGGCCAGTATAGTACGCATC | 2.26 |
| CCAACTGGGCCAAAGGTCATTGATTCCAATGCTC | 3.93 |
| AGCCAAAGTTCATCTAGGTAACGTAAGATATGCT | 5.31 |
| TCATATAGGTCATACAGGTGAAAGTCGGCATCTA | 1.98 |

System: LXRb:RXRa (NR concentration 270 nM, RXRa partner concentration 90 nM)
Test: as above
How it was run: as §1

| Sequence | PBM binding z-score |
| --- | --- |
| TCTTGTAGGTCAGCAGGTTAAGAAAGCTGGCCAA | 2.16 |
| TAGCCTAGGTCATTCAGGGCCCAGTATAGAAAGC | 2.37 |
| AATATAGGGTCACTAGGCCAGAGTAGGTACGAAT | 4.07 |
| CCTCCGAGGACAACAGGAGGTCAGAGCTGCCAGA | 1.51 |
| CCTAGCTGGTCAAGGTCACACACGCTATAGGTAC | 3.43 |
| ATCGAAAGGTCGTCAGGTGAGTATACAGAAAGGC | 3.25 |
| ATCGAAAGGTCGTGAGGTGAATATACAGAAAGGC | 3.66 |
| TGAATGAGGTTATAAGAGCAGGGAACGTTGCAAA | 0.923 |
| CCTAGTTGGCCAGGAGGTCACACACCGGATATGA | 3.53 |
| AGTCAAAGTTCACTAGGTAACGTCAGATTCAGCT | 2.84 |
| AGAACGAGGGCACGCTGAGTAGATAGCAGAGTAG | 0.201 |
| TCAGACAGGTGATGGTAACTCAGGTACGCAGTCG | 0.648 |
| CCTCGGAGGACAAGAGGAGGTCAGAGCTGCCAGA | 0.759 |
| ATATGTAGGTTATCGGGTAATTCAGTTTGCGCAT | 1.33 |
| GCTATTAGTTGAAAGCGCAACCGAATGATTCTCG | -0.318 |
| CGGCAAAGTTCAAGGTAACGTAACAGAAAGCAGC | 3.16 |
| ATACCAAGGTGATCGTGAGGTTGTTGATACTAAC | 0.338 |
| ACAGACAGGTGAGTGAAGGTACCTCAGCTGGACG | -0.78 |
| GGAACGACGGCATTCGAGTTGATAGCATGGCGAT | -0.948 |
| TCGCGTAGGTTACCAATGGGGCATTCAGCTTTCT | 1.01 |

| Sequence | PBM binding z-score |
| --- | --- |
| TTACCAAGGTAAGCTGAGGTCGTTGATCCAACTC | 0.881 |
| CCTACTGGGCCACGAAAGGTCAGTGATTCAGTGA | 2.24 |
| GCTTCTAGATCAAGGTTAAGAAAGACTAAGCTAA | 0.697 |
| ACGATTAGTTGAGACGAGGGCAACCGATAGGTTG | -0.292 |
| ATATGTAGGTGAGCTGGGGTCATTCAGACTAGGC | 4.15 |
| CCTAGTTGGTCAGGAGGTCTCACACCGGATATGA | -0.00774 |
| CTCGAAAGGTCGTGCTCAGGTGAGGATACCAAAC | 3.22 |
| CCGGCTGGGGCAAGGTTACCATAACGCACAGCCA | 0.353 |
| CCGACTGGGGCATAAGGTTACCATAAGCCAGCCC | 0.645 |
| GCGACTGGGGCACAGCAGGTTACCATAAGGTTGG | -0.0951 |
| AGTCAAAGTTAAGGACGAGGTAACGTAAAGCACG | -0.186 |
| CGTCCAAGGTCAACGTCAGTGAAAGAGACTCGAA | 4.19 |
| ACAGACAGGTGAGTGAATGTAACTCAGCTGGACG | -0.486 |
| GCTGCTAGGTCAACTGATGGTCAGATAAAGCTCG | 2.43 |
| TGAATGAGGTTATAGGATCAGGGAACGTTGCAAA | 1.39 |
| TAGTCTAGGTCATTGGGCCAGTATAGTACGCATC | 2.54 |
| CCAACTGGGCCAAAGGTCATTGATTCCAATGCTC | 4.85 |
| AGCCAAAGTTCATCTAGGTAACGTAAGATATGCT | 3.78 |
| TCATATAGGTCATACAGGTGAAAGTCGGCATCTA | 4.49 |
